Screening data deposited in PubChem by National Center for Advancing Translational Sciences (NCATS).
Shown are actives, neighbours in structure and some others; about 11% of the full set was active somewhere.
L3MBTL1 block – qHTS Assay for the Inhibitors of L3MBTL1 | Lethal(3)malignant brain tumor-like protein 1 (Homo sapiens), Q9Y468 | AlphaScreen L3MBTL1–H3K9me1 peptide binding | Potency, µM (highest dose often 57.1 µM), inactives show at the highest dose activity, negative = inhibition, actives largely listed as inhibitors | 0.66% of 230,000 active | AID 485360, 2010; also: % is scaled to controls: 0 for no effect and ±100 for the full control effect; nearly all actives have a fitted effect of over 60% in size
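First, the protein-peptide complex forms for 30 min at room temperature (L3MBTL1 50 nM, biotinylated H3K9me1 peptide 75 nM). Next, compounds are pin-transferred and incubated 30 min. Finally, AlphaScreen beads are added and read after 30 min.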
JMJD2A Tudor inh – qHTS Assay for Inhibitors of JMJD2A-Tudor Domain. AlphaScreen JMJD2A-Tudor / H3K4me3 peptide binding. Potency, µM (doses to about 114 µM), for the others: at the highest dose activity change, negative = inhibition, actives largely listed as inhibitors. 4.4% of 390,000 active. AID 504339, 2011; also: % is scaled to controls: 0 for no effect and ±100 for the full control effect; nearly all actives have a fitted effect of over 50% in size
Target sequence (O75164 whole entry, looked up, the tested form may be a part): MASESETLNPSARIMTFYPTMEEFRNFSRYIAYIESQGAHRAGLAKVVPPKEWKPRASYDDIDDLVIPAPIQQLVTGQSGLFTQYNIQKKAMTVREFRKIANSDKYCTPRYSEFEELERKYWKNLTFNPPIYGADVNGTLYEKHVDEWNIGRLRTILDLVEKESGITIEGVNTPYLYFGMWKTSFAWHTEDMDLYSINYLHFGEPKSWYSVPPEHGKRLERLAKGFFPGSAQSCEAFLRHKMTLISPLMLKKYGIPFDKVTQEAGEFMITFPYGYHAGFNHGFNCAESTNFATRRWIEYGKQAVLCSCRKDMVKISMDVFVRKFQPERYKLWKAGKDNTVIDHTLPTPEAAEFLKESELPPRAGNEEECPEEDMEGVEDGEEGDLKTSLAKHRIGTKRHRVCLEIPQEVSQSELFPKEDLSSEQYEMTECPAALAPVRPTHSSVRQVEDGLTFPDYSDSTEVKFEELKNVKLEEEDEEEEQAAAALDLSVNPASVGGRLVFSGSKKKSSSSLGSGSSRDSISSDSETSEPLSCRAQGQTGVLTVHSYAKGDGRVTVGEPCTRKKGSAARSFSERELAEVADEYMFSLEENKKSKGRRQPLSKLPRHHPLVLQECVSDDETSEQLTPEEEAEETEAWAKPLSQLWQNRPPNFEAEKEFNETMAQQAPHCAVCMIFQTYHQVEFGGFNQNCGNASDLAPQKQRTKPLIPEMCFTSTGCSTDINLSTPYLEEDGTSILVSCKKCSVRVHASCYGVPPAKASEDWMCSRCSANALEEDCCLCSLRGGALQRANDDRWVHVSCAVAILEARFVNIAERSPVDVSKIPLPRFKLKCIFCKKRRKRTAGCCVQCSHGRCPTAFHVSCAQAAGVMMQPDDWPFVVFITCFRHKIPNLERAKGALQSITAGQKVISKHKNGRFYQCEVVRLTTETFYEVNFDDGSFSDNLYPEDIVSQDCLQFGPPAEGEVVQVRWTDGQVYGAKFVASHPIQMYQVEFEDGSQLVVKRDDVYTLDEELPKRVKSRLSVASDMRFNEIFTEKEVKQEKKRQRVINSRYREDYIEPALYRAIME
G9a inh – qHTS Assay for Inhibitors of Histone Lysine Methyltransferase G9a. Histone-lysine N-methyltransferase EHMT2 (Homo sapiens), Q96KQ7. G9a H3K9 monomethylation, AlphaScreen, 2 h. Potency, µM (doses to about 102 µM), for the others: at the highest dose activity, negative = inhibition, usual class: inhibitors. 8.8% of 350,000 active. AID 504332, 2011; also: % is scaled to controls: 0 for no effect and ±100 for the full control effect; nearly all actives have a fitted effect of over 75% in size
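Methyltransferase reactions run at room temperature for 2 h (20 nM enzyme, 500 nM biotin-H3K9 peptide, 20 uM SAM) after a 15 min compound preincubation; product detected by AlphaScreen beads and anti-H3K9me1 antibody.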
BAZ2B block – qHTS Assay for Inhibitors of BAZ2B. 4.4% of 360,000 active. AlphaScreen BAZ2B-H3K14Ac peptide displacement. Potency, µM (highest dose often 114 µM), without a hit: at the top dose activity change, negative = inhibition, most hits filed as inhibitors; also: % is scaled to controls: 0 for no effect and ±100 for the full control effect; nearly all actives have a fitted effect of over 60% in size
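AlphaScreen displacement of biotin-H3(5-23)K14Ac peptide (50 nM final) from BAZ2B (50 nM final) in PBS pH 7.4, 0.01% Tween-20; complex preformed 30 min RT, then compounds (top 110 uM) 30 min RT, beads 20 min dark.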
HP1b binding inh – HTS for Inhibitors of HP1-beta Chromodomain Interactions with Methylated Histone Tails. AlphaScreen HP1-beta / biotin-H3K9me3 peptide binding. 0.56% of 390,000 active. Potency, µM (top dose mostly 114 µM), inactives show at the highest dose activity change, negative = inhibition, most hits filed as inhibitors; also: nearly all actives have a fitted effect of over 70% in size
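AlphaScreen: HP1-beta (50 nM) preformed 30 min with biotin-H3(1-18)K9me3 peptide (50 nM) in PBS pH 7.4, 0.01% Tween-20. Compound added for 30 min at RT, then streptavidin donor/nickel chelate acceptor beads (10 ug/mL) for 30 min.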
The depositor's hits bear a star; u = inconclusive; x = not tested or not shown; ! = not active in a repeat; [ ] = another dose, or the depositor's remark. Calls follow the shape of the dose curve; as a rule, active = well fitted inhibition curve with a large enough effect; inconclusive = small, poorly fitted or top-dose-only effect; inactive = no such curve, though single readings can be large or run the other way. Potency is read from the fitted curve at half-maximal effect.

SMILES | L3MBTL1 block | JMJD2A Tudor inh | G9a inh | BAZ2B block | HP1b binding inh
c1ccc2c(c1)OC(CCCN1CCCCC1)c1ccccc1S2 (stereo unspecified) | u | -24% | 3%[59 µM] | 1% | 5%
Cc1ccc(C(=O)c2coc3c2C(=O)C(=O)c2ccccc2-3)cc1 | x | u | 40µM* | u | -25%
CCCCNC(=O)CCC(=O)NNc1nc2ccccc2c2nc(C)nn12 | 0% | -6% | 25µM*! | -3%[57.1 µM] | 48%
Cc1ccc(C2=CSC3=NNC4(CCCCC4)NN23)cc1 | 6% | 45µM* | u | u | -28%
Cc1ccc(-c2cc(C(=O)NC3=NCCS3)c3cc(Br)ccc3n2)o1 | 32µM* | x | u | 14% | x
COCCN(C(=O)CSc1nc2ccccc2s1)c1c(N)n(Cc2ccccc2)c(=O)[nH]c1=O | x | u | x | x | -10%
CSc1ncccc1C(=O)Nc1cc(Cl)ccc1N1CCOCC1 | 2% | -13% | x | x | 2%
CCCCc1c(C)nc2ccc(C)cc2c1SCCC(=O)O | 12% | -15% | -5%[59 µM] | -16% | 38%
COc1cc(CC(=O)NCC(C)(C)N2CCOCC2)cc(OC)c1OC | x | -5% | 50µM* | 1% | 15%
CCN(CC)C(=O)c1sc(N)c(C#N)c1C | 0% | -5% | u | 16% | -4%
Cc1cccc(NC(=O)CSc2ccc(-c3sc(-c4ccccc4)nc3C)nn2)c1C | x | -19% | -3%[59 µM] | -14% | 15%
CC(C)OC(=O)CC1C(=O)NCCN1C(=S)NC(=O)c1cccs1 (stereo unspecified) | -2% | -24% | 45µM* | -21% | 24%
CCc1nnc(NC(=O)c2ccc(S(=O)(=O)N(CC)Cc3ccccc3)cc2)o1 | 3% | -18%[11.4 µM] | -38% | 50µM* | -16%
C=C(CCO)C1=CCN(S(=O)C(C)(C)C)[C@@H]1CCO (stereo partly specified) | x | -16% | x | x | 37%
Cc1ccccc1-n1c(C)cc(/C=N/Nc2ccc([N+](=O)[O-])cn2)c1C | x | -14% | u | -33% | 42%
O=[N+]([O-])c1ccc(-c2c[nH]c(=S)[nH]2)cc1 | u | u | 2µM* | -2% | u
CC(=O)N1N=C(c2ccc(C)cc2)CC1c1cn(-c2ccccc2)nc1-c1cccs1 (stereo unspecified) | x | -13% | 7%[59 µM] | -13% | 29%
CN(C)C1(CNCC(O)c2ccccc2)CCCCC1 (stereo unspecified) | x | 20µM* | 20µM* | 71µM* | u
COc1ccccc1N1CCN(Cc2nc(N)nc(Nc3ccccc3)n2)CC1 | -5% | 50µM* | 79µM* | -95% | 14%
Cc1ccc(N(CC(=O)Nc2cc(C)ccc2C)S(=O)(=O)c2c(C)noc2C)cc1 | x | -3% | 1%[59 µM] | x | 35%
COc1ccc(/C=C2/C(=O)N(c3ccccc3)N=C2C)cc1Br | x | 18µM* | 35µM* | 13µM* | 22µM*
Cc1cc(C(=O)NNC(=S)NCc2ccco2)nn1C | 8% | -19% | -43% | -1% | 33%
CCC(C)NC(=O)C1CCN(C(=O)c2ccc(-n3ccc4ccccc43)s2)CC1 (stereo unspecified) | x | -19% | 4%[59 µM] | 2% | -7%
CCOc1ccc(NC(=O)CN2CCN(CC(=O)Nc3ccccc3OC)CC2)cc1 | x | -4% | 45µM* | 1% | 43%
COc1cc(OC)cc(C(=O)NC(=S)Nc2ccc3oc(=O)ccc3c2)c1 | x | u | 8% | -5% | -5%
SMILES | L3MBTL1 block | JMJD2A Tudor inh | G9a inh | BAZ2B block | HP1b binding inh
COc1ccc(-c2ccc(/C=C3\C(=O)N(c4ccccc4)N=C3c3ccccc3)o2)c([N+](=O)[O-])c1 | -17% | u | 7.1µM* | 8.9µM* | 3.5µM*
CCc1ccc(NC(=O)c2ccc(NS(=O)(=O)c3c(C)noc3C)cc2)cc1 | x | -12% | -25%[59 µM] | x | 18%
O=C(N/N=C/C=C/c1ccccc1)C(O)c1ccccc1 (stereo unspecified) | x | -14% | x | x | 20%
COc1cccc(NC(=O)c2cc(-c3ccc(C)o3)nc3ccccc23)c1 | x | 56µM* | 8.9µM* | u | 1%
O=[N+]([O-])c1cc(-c2ccc(C(=S)N3CCOCC3)o2)ccc1Cl | -25% | 40µM* | 1.8µM* | 32µM* | 10µM*
O=C1COc2ccc(C(=O)COC(=O)c3ccc([N+](=O)[O-])cc3Cl)cc2N1 | -8% | -25% | 40µM* | -34% | -2%
O=C(Nc1ccc(Cl)cc1)Nc1ccc2c(c1)N1CCN=C1S2 | -2% | -12%[57.1 µM] | 32µM* | -5% | 21%
COc1ccc(-c2onc(C)c2C)cc1S(=O)(=O)NCc1ccc(C)o1 | x | -29% | -5%[59 µM] | u | 10%
O=S(=O)(c1ccc(Br)s1)N1CCN(c2ccc(F)cc2)CC1 | x | -14% | 40µM* | 6% | -8%
COc1ccc(C2(O)CN(c3ccccc3)C3=[N+]2CCS3)cc1OC (stereo unspecified) | -28% | -4% | -19% | 71µM* | 28%
COc1cccc(C(=O)Nc2ccc(C)cc2)c1 | -10%[11.4 µM] | -6% | 8%[12.7 µM] | 3% | 41%
Cc1nc(N2CCOCC2)c(C#N)c(C)c1Br | x | 8% | 48%[12.7 µM] | -3% | 36%
Cc1nn(-c2cccc(Cl)c2)c2nc(-c3cccnc3)cc(C(F)(F)F)c12 | x | 14% | -4%[59 µM] | 5% | 55%
COc1ccccc1NC(=O)N1CC(=O)Nc2sc3c(c2C1c1ccccc1)CCCC3 (stereo unspecified) | x | -11% | -5%[59 µM] | u | 31%
Cc1ccc(C(=O)c2c(C)oc3c2C(=O)C(=O)c2ccccc2-3)cc1 | u | 45µM* | u | 32µM* | 18µM*
O=C(OCc1ccco1)c1ccc2c(c1)N(Cc1cccc(F)c1)C(=O)c1ccccc1S2 | x | -34% | 5%[59 µM] | -11% | 9%[57 µM]
Cc1cc(C)c(C(=O)CSc2nnc(N)s2)c(C)c1 | x | -22% | 25µM* | -7% | -20%
COC(=O)[C@@H]1CC2=CC(=O)CC[C@]2(C)[C@@]23O[C@@H]2C[C@@]2(C)[C@H](CC[C@@]24CCC(=O)O4)[C@@H]13 | x | x | 30%[59 µM] | x | x
Fc1ccc(Nc2c(-c3ccco3)nc3ccccn23)cc1 | -9% | u | u | 45µM* | -28%
O=C(Oc1cc(-c2ccccc2)no1)c1ccc(Cl)cc1 | x | -28%[11.4 µM] | 79µM* | u | 23%
O=C(CN1CCN(S(=O)(=O)c2ccc(C(F)(F)F)cc2)CC1)N1CCNC1=O | 0% | 4% | 9%[12.7 µM] | -4% | 40%
C=CCC1Cc2c(Br)cccc2C(CC=C)N1 (stereo unspecified) | -23% | 12% | u | 1% | 43%
O=C(Nc1ccc(N2CCCCC2)cc1)c1ccc2c(c1)OCCO2 | x | u | 3.5µM* | -10% | 5%
COc1ccccc1CNC(=O)C/C(C)=N/NC(=O)COc1ccc(C)cc1Br | -7% | 1% | 27% | 0% | 27%
